Compound activity: PubChem, The Scripps Research Institute Molecular Screening Center
In the library only some 2.3% were active in any assay of this set; here they are far more common.
M1 PAM parental = counter-screen for M1 PAMs: effect in parental CHO-K1 cells. ATP EC20, Fluo-8 calcium fluorescence; 0% at ATP EC20, 100% at ATP max. activation, % at 3 µM. 360,000 compounds, 0.02% hits;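 active = activation above the run cutoff, the mean activation of all test compounds plus 3 SD, cut at about 40% in these data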;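 also: peak over basal fluorescence ratio in a 140 s read after ATP addition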
M1 ag = activates human CHRM1 receptor; 360,000 compounds, 0.33% hits; activation, % at 3 µM; CHO-K1 hM1, Fluo-8 calcium fluorescence, agonist mode; 0% DMSO, 100% acetylcholine EC100; P11229;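 active = activation above the run's mean compound activation plus 3 SD, cut at about 16% in these data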;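 also: peak over basal fluorescence ratio within a 140 s kinetic read after compound addition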
Target sequence (P11229 whole entry, looked up): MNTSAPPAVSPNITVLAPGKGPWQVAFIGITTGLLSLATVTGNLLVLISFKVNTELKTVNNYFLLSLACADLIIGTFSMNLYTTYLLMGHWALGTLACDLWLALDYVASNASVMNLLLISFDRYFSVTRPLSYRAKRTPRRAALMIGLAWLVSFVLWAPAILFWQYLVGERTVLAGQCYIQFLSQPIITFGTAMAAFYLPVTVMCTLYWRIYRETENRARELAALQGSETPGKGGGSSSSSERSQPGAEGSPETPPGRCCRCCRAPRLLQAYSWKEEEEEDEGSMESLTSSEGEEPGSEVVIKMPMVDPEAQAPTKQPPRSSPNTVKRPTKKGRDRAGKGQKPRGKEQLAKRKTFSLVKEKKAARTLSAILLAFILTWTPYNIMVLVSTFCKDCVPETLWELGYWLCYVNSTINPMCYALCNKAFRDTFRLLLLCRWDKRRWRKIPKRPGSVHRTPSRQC
CHRM1 PAM = positive allosteric modulators of human M1 muscarinic receptor | P11229 | CHO-K1 hM1, Fluo-8 calcium fluorescence, ACh EC20; 0% = ACh EC20, 100% = maximal ACh | activation, % at 3 µM | 360,000 compounds, 0.088% hits | AID 588819; in the data active = activation above about 19%, passing the limit was not always enough
M1 ag parental = counter-screen for M1 agonists: effect in parental CHO-K1 cells; Fluo-8 calcium fluorescence; scaled to maximal ATP response, vehicle zero; activation, % at 3 µM; 360,000 compounds, 0.48% hits; in the data active = activation above about 15%;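 also: untransfected CHO-K1 host cells lacking M1 receptor as counterscreen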
M1 antag = blocks human M1 muscarinic receptor | inhibition, % at 3 µM | 360,000 compounds, 1.3% hits | P11229 | AID 588852 | CHO-K1 hM1, Fluo-8 calcium fluorescence, ACh EC80 antagonist;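 active = percent inhibition above its own plate's cutoff, namely the mean of that plate's compound wells plus 3 SD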;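 also: peak over basal fluorescence ratio during 140 s after agonist addition; 0% = ACh EC80 plus DMSO and 100% = DMSO alone without agonist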
CHO-K1 Ca antag = nonselective inhibitor or artifact in parental CHO-K1 cells. ATP-induced calcium, Fluo-8 fluorescence. inhibition, % at 3 µM. 360,000 compounds, 0.6% hits. AID 602250;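 active = inhibition above a per-plate cutoff, the plate's mean sample inhibition plus 3 SD, cut at about 24% in these data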;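 also: 0% = DMSO plus EC80 ATP and 100% = DMSO alone without ATP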
* hit, by the source's call.

SMILES	M1 PAM parental	M1 ag	CHRM1 PAM	M1 ag parental	M1 antag	CHO-K1 Ca antag
Cc1ccc(S(=O)(=O)N(CC(=O)Nc2ccccc2C(=O)O)c2ccccc2)cc1	-3	-9	9	16*	2	14
Cc1ccc2c(c1)C(=C(C#N)C#N)CCN2	2	3	14	5	-26	-10
CC(=O)C1=C(C)NC(=S)NC1c1cc([N+](=O)[O-])ccc1O (stereo not drawn)	0	-1	8	17*	-12	-7
COCCSc1ccccc1C(=O)N1CCc2ccccc21	16	-9	-3	1	-1	-6
CCOC(=O)c1sc(NC(=O)CSc2n[nH]c(-c3ccccc3)n2)c(C#N)c1C	1	5	-15	10	19	27*
COc1ccc(N2C(=O)CSC23C(=O)N2CCCc4cccc3c42)cc1 (stereo not drawn)	9	-6	-26	1	85*	-7
CC(=O)Nc1ccc(S(=O)(=O)N2CCN(c3nc4ccccc4n3CC(C)C)CC2)cc1	-10	-6	1	1	-10	11
CCCCNC(=O)c1ccc2nc(CC)c(N(C)Cc3ccc(OC)cc3)n2c1	7	-7	-10	1	6	-5
COc1ccc(C(CNc2ccc(S(=O)(=O)N3CCN(C)CC3)cc2[N+](=O)[O-])N(C)C)cc1 (stereo not drawn)	5	-6	4	1	-5	-4
O=C(Nc1cccc(Cl)c1)Nc1nnc(-c2ccncc2)s1	-5	4	-10	11	25	33*
O=C(CN(C1CCCCC1)S(=O)(=O)c1ccc(Cl)cc1)N1CCOCC1	-7	0	-5	0	16	27*
CCCCSc1nc2c(cc1C#N)CCC2	13	-2	5	0	-11	-19
O=C(c1ccc2nc[nH]c2c1)N1CCN(c2ncc(C(F)(F)F)cc2Cl)CC1	-13	11	26*	2	1	-1
Cc1c(C(=O)NCc2ccc(C(C)C)cc2)sc(=O)n1Cc1ccc(S(=O)(=O)N(C)C)cc1	-1	0	-21	7	34*	9
CCC(C)NC(=O)c1ccc(C)c(NC(=O)C2=C(C)OCCS2)c1 (stereo not drawn)	-22	-2	8	0	-13	-9
Cc1ccc(S(=O)(=O)NCCCNc2ccc([N+](=O)[O-])cc2)cc1	-1	-5	-13	21*	16	18
COC(=O)[C@@H](NC(=O)c1ccccc1OC1CCN(S(C)(=O)=O)CC1)C(C)C	17	-6	-28	0	62*	-10
COc1ccc(F)cc1C(=O)C1CCCN(Cc2c(C)n(C)n(-c3ccccc3)c2=O)C1 (stereo not drawn)	22	-14	-32	2	36*	7
Nc1ccn([C@@H]2O[C@H](CNC(=O)[C@H]3CCC(=O)N3)[C@@H](O)[C@H]2O)c(=O)n1	15	-1	10	1	-15	-6
CC(=O)C1CCC2C3CCC4=CC(=O)CCC4(C)C3(F)C(O)CC12C (stereo not drawn)	0	1	1	1	-5	-4
CCN(CC)CCNC(=O)c1ccc(NC(=O)c2ccc(Cl)c(S(=O)(=O)N3CCCCCC3)c2)cc1	5	-7	-25	0	100*	-14
O=C(C1CCC(CNS(=O)(=O)c2cccs2)CC1)N1CCN(c2ccc(Cl)cc2)CC1 (stereo not drawn)	19	0	0	16*	6	-2
O=C(Cn1cc(S(=O)(=O)N2CCN(c3ccccc3F)CC2)c2ccccc2c1=O)NCCCN1CCCCCC1	-10	-14	-8	0	10	12
COc1ccc(CN(CCNC(=O)CCCCC(=O)NCCN(Cc2ccc(OC)cc2)C(C)C)C(C)C)cc1	21	-7	-26	0	73*	-16
CC(=O)N1CCN(c2ccccc2NC(=O)c2ccco2)CC1	-4	-1	4	1	-4	1
SMILES	M1 PAM parental	M1 ag	CHRM1 PAM	M1 ag parental	M1 antag	CHO-K1 Ca antag
COc1ccc2cc(C(=O)NCc3ccccc3CN3CCCC3)ccc2c1	10	-6	-15	2	15	-18
COc1ccc(C2c3[nH]c4ccccc4c3C[C@H]3C(=O)N(c4ccccc4C(=O)N4CCC(C(=O)O)CC4)C(=O)N23)cc1 (stereo partly drawn)	-9	-2	1	0	-7	-1
Cc1ccc(NC(=O)N(C2=NCC(C)S2)c2ccccc2)cc1 (stereo not drawn)	6	-6	-8	1	8	-7
O=C(c1cc(F)c(F)c(F)c1F)N1CCN(C(=O)C2CCCO2)CC1 (stereo not drawn)	8	-1	6	1	-9	-12
CN(C)Cc1ccccc1Cc1ccccc1	2	-7	2	0	1	-5
COc1cc(C(=O)NNC(=S)NC(=O)/C=C/c2ccccc2)cc(OC)c1OC	15	23*	4	11	-2	-8
CC(=O)Nc1ccc(S(=O)(=O)NCC(=O)OCC(=O)NCc2ccco2)cc1	-30	0	5	0	-19	28*
Nc1ccc(S(=O)(=O)c2ccc(N)cc2)cc1	-9	-2	5	2	-35	26*
CC1CCCCC12NC(=O)N(CC(=O)NCCc1ccc(F)cc1)C2=O (stereo not drawn)	-5	-3	5	0	-9	4
CCn1cc(CN2CCCC(CNC(=O)COc3ccccc3OC)C2)c(C)n1 (stereo not drawn)	-12	-3	4	0	6	-15
Cc1ccccc1NC(=O)CNC(=O)c1ccc(C(F)(F)F)cc1	-12	6	2	0	1	3
CN1C[C@@H]2C(c3ccc(Cl)nc3)C3(c4ccccc4)CC2(C3)[C@H]1c1ccccc1 (stereo partly drawn)	13	-14	-40	0	84*	-12
CCOc1ccc(NCc2cccn2-c2nnc(N3CCC(C(=O)NCCCN4CCCCC4C)CC3)s2)cc1 (stereo not drawn)	21	-6	-23	1	53*	-12
O=C(NCc1ccc(F)cc1)C(c1ccccc1)N(C(=O)c1csnn1)c1ccccc1 (stereo not drawn)	-3	-9	-20	7	29*	-3
O=[N+]([O-])c1ccc(Oc2c(F)c(F)nc(N3CCCC3)c2F)cc1	-5	-5	-12	11	28*	13
CCC(=O)N(C)C[C@H]1Oc2ncc(C#Cc3ccncc3)cc2C(=O)N([C@@H](C)CO)C[C@@H]1C	12	-1	6	1	-15	-7
O=CN1Cc2[nH]c3ccccc3c2N(c2ccc(Cl)cc2)C1=O	-8	-3	2	0	11	27*
C=CCC1NS(=O)(=O)OCC1C(C)C (stereo not drawn)	-13	-3	-3	0	-1	-10
COc1ccc(NC(=O)c2cccc3c2C(=O)c2ccc(-c4cnc(OC)nc4)cc2S3(=O)=O)cc1	-5	5	7	0	12	-3
